Measurements: PubChem BioAssay (NCI)
Compounds without any hit were thinned out: in the full panel of roughly 79,000, 15% have a hit. Rule as the data show it: active = growth inhibition above about 70%; inactive = the rest.

Legend:
[1] = NCI Yeast Anticancer Drug Screen. Data for the rad52 strain (AID 147);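 also: 0% = growth of vehicle-treated control cultures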; settings: S. cerevisiae rad52 mutant growth inhibition, hits give high values
Procedure, shortened: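 Yeast strain carrying a DNA damage repair alteration was exposed to test compounds. Growth inhibition was measured relative to vehicle-treated controls.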

[2] = NCI Yeast Anticancer Drug Screen. Data for the wt1 strain (AID 149);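 also: 0% = growth of vehicle-treated wt1 cultures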; settings: S. cerevisiae wt1 strain (SPY 50644) growth inhibition, hits give high values
Procedure, shortened: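 Using yeast strain wt1, compound-induced growth inhibition was determined against vehicle-treated cultures.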

[3] = NCI Yeast Anticancer Drug Screen. Data for the rad50EPP+ strain (AID 151);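 also: 0% = growth of vehicle-treated control cultures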; settings: S. cerevisiae rad50 mutant strain, hits give high values
Procedure, shortened: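 Yeast strain carrying rad50 alteration (rad50EPP+) exposed to compounds; growth inhibition measured relative to vehicle-treated controls.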

[4] = NCI Yeast Anticancer Drug Screen. Data for the mgt1 strain (AID 153); settings: S. cerevisiae mgt1 mutant growth inhibition, hits give high values
Procedure, shortened: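 Yeast mgt1 strain (DNA repair/cell-cycle alteration panel) exposed to compounds; growth inhibition measured relative to vehicle-treated controls.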

[5] = NCI Yeast Anticancer Drug Screen. Data for the rad50 strain (AID 155);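 also: 0% = growth of vehicle-only cultures of the same strain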; settings: S. cerevisiae rad50 strain growth inhibition, hits give high values
Procedure, shortened: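 Relative growth inhibition (compound vs vehicle) was measured in yeast with a defined repair-gene alteration.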

[6] = NCI Yeast Anticancer Drug Screen. Data for the mec2-1 strain (AID 157); settings: S. cerevisiae mec2-1 strain, hits give high values
Procedure, shortened: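 mec2-1 yeast strain, carrying an alteration in DNA damage repair or cell cycle control, was exposed to compounds; growth inhibition was measured relative to vehicle-treated controls.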

[7] = NCI Yeast Anticancer Drug Screen. Data for the rad14 strain (AID 159);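 also: 0% = growth of vehicle-treated control cultures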; settings: S. cerevisiae rad14 strain growth inhibition, hits give high values
Procedure, shortened: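 Screen for anticancer potential: a yeast strain altered in DNA damage repair is grown with compound, and reduced growth is quantified against vehicle controls.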

[8] = NCI Yeast Anticancer Drug Screen. Data for the sgs1 mgt1 strain (AID 161);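 also: 0% = growth of cultures given vehicle only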; settings: S. cerevisiae sgs1 mgt1 strain, hits give high values
Procedure, shortened: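 Growth of a repair-deficient yeast mutant was monitored after compound treatment and expressed as inhibition relative to vehicle-treated cultures.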

[9] = NCI Yeast Anticancer Drug Screen. Data for the CLN2oe strain (AID 163);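 also: 0% = growth of vehicle-only control cultures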; settings: S. cerevisiae CLN2oe strain, hits give high values
Procedure, shortened: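 Yeast cells carrying a defined cell-cycle control alteration were exposed to test compounds. Growth inhibition was scored against vehicle-treated control cultures.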

[10] = NCI Yeast Anticancer Drug Screen. Data for the cln2 rad14 strain (AID 165);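 also: 0% = growth equal to vehicle treated cultures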; settings: S. cerevisiae cln2 rad14 strain, hits give high values
Procedure, shortened: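 Yeast carrying cln2 and rad14 alterations (cell cycle control and DNA damage repair) were exposed to compounds. Growth inhibition was measured against vehicle-treated controls.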

[11] = NCI Yeast Anticancer Drug Screen. Data for the bub3 strain (AID 167); settings: S. cerevisiae bub3 mutant strain, hits give high values
Procedure, shortened: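 Screening used yeast with an engineered genetic alteration affecting cell cycle control. Compound-exposed cultures were compared with vehicle cultures, and reduced growth was taken as inhibition.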

[12] = NCI Yeast Anticancer Drug Screen. Data for the wt2 strain (AID 169);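 also: 0% = growth of vehicle-treated yeast cultures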; settings: S. cerevisiae wt2 strain growth inhibition, hits give high values
Procedure, shortened: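 Yeast cells were exposed to test compounds, and growth inhibition was measured relative to vehicle-treated controls.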

[13] = NCI Yeast Anticancer Drug Screen. Data for the mlh1 strain (AID 171);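 also: 0% = growth of vehicle-treated control cultures of the same strain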; settings: S. cerevisiae mlh1 strain growth inhibition, hits give high values
Procedure, shortened: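 Yeast carrying a defined genetic alteration in DNA damage repair or cell cycle control were exposed to test compounds. Growth inhibition was measured relative to vehicle-treated controls.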

[14] = NCI Yeast Anticancer Drug Screen. Data for the sgs1 strain (AID 173);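 also: 0% = growth of vehicle-only control cultures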; settings: S. cerevisiae sgs1 mutant, hits give high values
Procedure, shortened: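 Yeast mutant strains carrying defined defects in DNA damage repair or cell cycle control were exposed to test compounds. Growth inhibition was scored against vehicle-treated controls.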

[15] = NCI Yeast Anticancer Drug Screen. Data for the mlh1 rad18 strain (AID 175); settings: S. cerevisiae mlh1 rad18 strain growth inhibition, hits give high values
Procedure, shortened: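 Growth inhibition of the yeast strain was measured after compound exposure and expressed relative to vehicle-treated controls. The strain carries defined defects in DNA damage repair.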

[16] = NCI Yeast Anticancer Drug Screen. Data for the rad18 strain (AID 177); settings: S. cerevisiae rad18 mutant growth inhibition, hits give high values
Procedure, shortened: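 Yeast carrying a defined DNA damage repair alteration were exposed to compounds. Growth inhibition was expressed relative to vehicle-treated controls.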

[17] = at 5.0 µM (retest, dose inferred, filed as 0.5)
[18] = at 50.0 µM (retest, dose inferred, filed as 5.0)

Measured: growth inhibition

O=c1[nH]c(-c2ccccc2)nc2c1sc1nc3ccccc3n12
inactive: [1]; at 1.2 µM -15% | [1]; at 3.7 µM -31% | [1]; at 11.0 µM -23% | [1]; at 33.0 µM -15% | [1]; at 100.0 µM -18% | [2]; at 1.2 µM -24% | [2]; at 3.7 µM -25% | [2]; at 11.0 µM -20% | [2]; at 33.0 µM -25% | [2]; at 100.0 µM -17% | [3]; at 1.2 µM -2% | [3]; at 3.7 µM -31% | [3]; at 11.0 µM -36% | [3]; at 33.0 µM -40% | [3]; at 100.0 µM -31% | [4]; at 1.2 µM -20% | [4]; at 3.7 µM -18% | [4]; at 11.0 µM -17% | [4]; at 33.0 µM -8% | [4]; at 100.0 µM -25% | [5]; at 1.2 µM 11% | [5]; at 3.7 µM 5% | [5]; [17] 8% | [5]; at 11.0 µM -8% | [5]; at 33.0 µM -13% | [5]; [18] 56% | [5]; at 50.0 µM 13.4% | [5]; at 100.0 µM -9% | [6]; at 1.2 µM -34% | [6]; at 3.7 µM -23% | [6]; [17] 5% | [6]; at 11.0 µM -30% | [6]; at 33.0 µM -19% | [6]; [18] 9% | [6]; at 50.0 µM -15.2% | [6]; at 100.0 µM -27% | [7]; at 1.2 µM -24% | [7]; at 3.7 µM -22% | [7]; at 11.0 µM -24% | [7]; at 33.0 µM -14% | [7]; at 100.0 µM -11% | [8]; [17] 7% | [8]; [18] 62% | [8]; at 50.0 µM -30.5% | [9]; at 1.2 µM -52% | [9]; at 3.7 µM -72% | [9]; at 11.0 µM -39% | [9]; at 33.0 µM -23% | [9]; at 100.0 µM -20% | [10]; [17] 14% | [10]; [18] 19% | [10]; at 50.0 µM 5.95% | [11]; at 1.2 µM -35% | [11]; at 3.7 µM -45% | [11]; [17] 6% | [11]; at 11.0 µM -43% | [11]; at 33.0 µM -43% | [11]; [18] 7% | [11]; at 50.0 µM -35.5% | [11]; at 100.0 µM -33% | [12]; at 1.2 µM 2% | [12]; at 3.7 µM -6% | [12]; at 11.0 µM -6% | [12]; at 33.0 µM 19% | [12]; at 100.0 µM 5% | [13]; at 1.2 µM -24% | [13]; at 3.7 µM -44% | [13]; at 11.0 µM -47% | [13]; at 33.0 µM -28% | [13]; at 100.0 µM -42% | [14]; at 1.2 µM -47% | [14]; at 3.7 µM -43% | [14]; at 11.0 µM -39% | [14]; at 33.0 µM -38% | [14]; at 100.0 µM -42% | [15]; [17] 4% | [15]; [18] 22% | [15]; at 50.0 µM -23.4% | [16]; at 1.2 µM -35% | [16]; at 3.7 µM -38% | [16]; at 11.0 µM -39% | [16]; at 33.0 µM -38% | [16]; at 100.0 µM -38%
